# Measured values as given in PubChem BioAssay.
# Several values for one entry are separate records, joined by “and”; a condition that tells them apart may be missing. Equal values may be shown once. For some of these results: Potency and affinity values are given separately. Activity calls are given as the source filed them. Where a call stands in place of a potency, no number is given. Unless noted, no rule for the calls is given here.
# How the values were obtained:
# [1] = antimalarial activity against Dd2 strain (AID 2302;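 active = growth inhibition above 50% at the single 2 µM test dose, taken to imply half-maximal potency below 2 µM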); conditions: P. falciparum Dd2 in RBCs, LDH growth readout, 72 h; at 2 µM; active compounds read high
# [2] = HepG2 cytotoxicity, primary screen, cytotoxicity control for P. falciparum antimalarial project, cell-based, ATP luminescence (AID 2303;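 active = inhibition above 50%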); conditions: HepG2 viability, 24-48 h, at 10 µM, active compounds read high
# [3] = target: L-lactate dehydrogenase (Plasmodium falciparum (isolate CDC / Honduras)) (UniProt Q27743); assay: PfLDH activity inhibition – cell lysate, 3D7 strain, counter-screen for P. falciparum growth inhibition project (AID 2304); conditions: P. falciparum 3D7 crude extract, LDH APAD/NBT absorbance; at 2 µM; active compounds read high
# [4] = inhibition of 3D7 malaria parasite growth – strain 3D7 (AID 2306); conditions: P. falciparum 3D7 erythrocytic growth, LDH absorbance, 72 h; at 2 µM; active compounds read high
# [5] = target: Calcium-dependent protein kinase 1 (Plasmodium falciparum (isolate 3D7)) (UniProt P62344); assay: PfCDPK1 kinase inhibitors, biochemical, TCAMS library (AID 1159585; cut-off not given, nearly all actives have IC50 up to about 0.98 µM;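 also: inhibitors leave more ATP so luminescence rises with inhibition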); conditions: recombinant PfCDPK1, Kinase-Glo ATP depletion luminescence
# [6] = target: Plasmodium falciparum protein kinase 6 (PK6, PF3D7_1337100) (UniProt Q8IDW1); assay: PfPK6 kinase inhibitors, biochemical, TCAMS library (AID 1159586); conditions: recombinant PfPK6, Kinase-Glo ATP depletion luminescence
# [7] = target: Protein kinase 7 (PK7), Plasmodium falciparum 3D7 (PF3D7_0213400) (UniProt Q7YTF7); assay: inhibition of Plasmodium PK7 catalytic activity – biochemical, TCAMS antimalarial set, Kinase-Glo luminescence (AID 1159587); conditions: recombinant PfPK7, Kinase-Glo ATP depletion luminescence
# [8] = target: Calcium-dependent protein kinase 4 (Plasmodium falciparum (isolate 3D7)) (UniProt Q8IBS5); assay: PfCDPK4 kinase inhibitors, biochemical, TCAMS library (AID 1159588; cut-off not given, nearly all actives have IC50 up to about 0.91 µM); conditions: recombinant PfCDPK4, Kinase-Glo ATP depletion luminescence
# Calcium-dependent protein kinase 4 (Plasmodium falciparum (isolate 3D7)), sequence (Q8IBS5 whole entry, looked up): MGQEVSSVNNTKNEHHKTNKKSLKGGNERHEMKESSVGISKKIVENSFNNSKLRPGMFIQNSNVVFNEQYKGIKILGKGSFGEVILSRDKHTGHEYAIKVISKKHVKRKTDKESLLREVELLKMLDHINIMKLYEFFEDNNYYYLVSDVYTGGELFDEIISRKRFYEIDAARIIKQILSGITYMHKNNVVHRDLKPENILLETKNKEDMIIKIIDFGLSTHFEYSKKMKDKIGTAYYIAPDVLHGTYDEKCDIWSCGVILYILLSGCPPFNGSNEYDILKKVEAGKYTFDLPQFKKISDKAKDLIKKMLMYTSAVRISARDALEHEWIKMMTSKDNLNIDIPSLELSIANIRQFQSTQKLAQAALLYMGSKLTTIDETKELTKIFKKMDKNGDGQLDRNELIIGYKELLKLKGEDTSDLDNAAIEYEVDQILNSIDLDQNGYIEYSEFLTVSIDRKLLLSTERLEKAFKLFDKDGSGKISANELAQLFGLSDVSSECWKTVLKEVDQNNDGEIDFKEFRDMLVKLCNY
# Protein kinase 7 (PK7), Plasmodium falciparum 3D7 (PF3D7_0213400), sequence (Q7YTF7 1-343): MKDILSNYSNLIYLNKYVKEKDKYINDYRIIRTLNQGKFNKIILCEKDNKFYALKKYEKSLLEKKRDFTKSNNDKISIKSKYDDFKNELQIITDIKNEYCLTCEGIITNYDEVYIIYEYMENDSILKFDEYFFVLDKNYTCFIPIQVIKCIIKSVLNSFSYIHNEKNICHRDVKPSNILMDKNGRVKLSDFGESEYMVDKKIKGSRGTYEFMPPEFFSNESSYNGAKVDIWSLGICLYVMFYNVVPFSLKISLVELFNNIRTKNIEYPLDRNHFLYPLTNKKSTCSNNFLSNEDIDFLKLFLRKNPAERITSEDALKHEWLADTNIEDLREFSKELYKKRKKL
# Plasmodium falciparum protein kinase 6 (PK6, PF3D7_1337100), sequence (Q8IDW1 1-305): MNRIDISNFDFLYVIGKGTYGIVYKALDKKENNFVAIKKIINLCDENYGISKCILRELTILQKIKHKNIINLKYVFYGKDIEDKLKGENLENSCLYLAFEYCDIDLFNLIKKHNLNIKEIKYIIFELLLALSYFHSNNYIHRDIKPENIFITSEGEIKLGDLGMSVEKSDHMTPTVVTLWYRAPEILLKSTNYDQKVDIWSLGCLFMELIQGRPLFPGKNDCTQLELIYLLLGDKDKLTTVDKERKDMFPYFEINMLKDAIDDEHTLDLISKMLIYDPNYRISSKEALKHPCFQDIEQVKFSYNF
# L-lactate dehydrogenase (Plasmodium falciparum (isolate CDC / Honduras)), sequence (Q27743 whole entry, looked up): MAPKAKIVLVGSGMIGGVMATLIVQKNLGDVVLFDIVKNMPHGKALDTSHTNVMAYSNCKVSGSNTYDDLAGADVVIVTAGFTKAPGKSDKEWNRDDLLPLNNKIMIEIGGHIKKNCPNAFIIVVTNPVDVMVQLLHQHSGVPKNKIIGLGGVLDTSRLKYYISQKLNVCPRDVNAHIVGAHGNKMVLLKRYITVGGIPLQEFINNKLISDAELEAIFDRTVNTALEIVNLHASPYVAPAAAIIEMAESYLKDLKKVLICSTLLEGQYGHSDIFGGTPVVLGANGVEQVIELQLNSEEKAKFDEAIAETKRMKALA
# Calcium-dependent protein kinase 1 (Plasmodium falciparum (isolate 3D7)), sequence (P62344 whole entry, looked up): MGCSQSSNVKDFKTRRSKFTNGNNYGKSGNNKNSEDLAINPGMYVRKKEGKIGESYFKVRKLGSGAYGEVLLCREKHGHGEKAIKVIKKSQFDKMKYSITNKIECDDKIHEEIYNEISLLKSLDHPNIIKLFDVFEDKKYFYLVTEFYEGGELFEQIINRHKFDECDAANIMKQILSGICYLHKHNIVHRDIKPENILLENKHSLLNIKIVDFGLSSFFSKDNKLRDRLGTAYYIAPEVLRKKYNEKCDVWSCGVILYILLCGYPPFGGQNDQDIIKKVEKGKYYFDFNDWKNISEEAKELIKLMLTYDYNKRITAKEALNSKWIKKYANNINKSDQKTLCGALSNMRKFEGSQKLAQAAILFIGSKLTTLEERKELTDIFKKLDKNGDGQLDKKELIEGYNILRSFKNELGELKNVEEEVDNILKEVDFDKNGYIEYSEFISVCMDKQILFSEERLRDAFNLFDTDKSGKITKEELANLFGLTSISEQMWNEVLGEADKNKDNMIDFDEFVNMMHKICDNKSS
Structure (SMILES),growth inhibition [1],inhibition [2],inhibition [3],growth inhibition [4],outcome [5],outcome [6],outcome [7],outcome [8]
Oc1ccccc1CN(CCCN(Cc1ccccn1)Cc1ccccc1O)Cc1ccccn1,92% (active),64% (active),3% (inactive),92% (active),inactive,inactive,inactive,inactive
CC(CCCCC(=O)Nc1ccc(C(F)(F)F)cc1)NCC(O)c1cccc(Cl)c1 (stereo not given),92% (active),51% (active),-8% (inactive),99% (active),inactive,inactive,inactive,inactive
O=C(Cc1cnc[nH]1)Nc1ccc(-c2cccc(-c3nc4ccc(F)cc4[nH]3)c2)cc1,70% (active),28% (inactive),4% (inactive),100% (active),inactive,inactive,inactive,inactive
FC(F)(F)c1cccc(C=NNc2nc3ccccc3[nH]2)c1,99% (active),1% (inactive),0% (inactive),101% (active),inactive,inactive,inactive,inactive
Cc1cc(=O)c(-c2ccc(Oc3cccc(C(F)(F)F)c3)cc2)c(C)[nH]1,95% (active) and 97% (active),8% (inactive) and 14% (inactive),-2% (inactive) and -1% (inactive),96% (active) and 97% (active),inactive,inactive,inactive,inactive
O=C(Nc1cccc(C(F)(F)F)c1)N1CCOC(CCN2CCC3(CCc4ccccc43)CC2)(c2ccc(Cl)c(Cl)c2)C1 (stereo not given),70% (active),31% (inactive),0% (inactive),99% (active),inactive,inactive,inactive,inactive
Cc1cc(N(C)C)nc(Nc2ccc(NC(=O)c3ccccc3F)cc2)n1,26% (inactive),0% (inactive),4% (inactive),89% (active),inactive,inactive,inactive,inactive
O=C(NCCCCN1CC[C@@H]2c3cccc(O)c3CC[C@H]21)c1ccc(-c2ccccc2)cc1,50% (active),23% (inactive),2% (inactive),81% (active),inactive,inactive,inactive,inactive
COc1ccc(NC(=O)N2CCN(CCCCCNC(=O)/C=C/c3ccc(C(F)(F)F)cc3)CC2)cc1Cl,-5% (inactive),25% (inactive),-2% (inactive),94% (active),inactive,inactive,inactive,inactive
COc1ccc(-c2ccc(S(=O)(=O)Nc3cc4c(cc3OC(C)C)CCN(C)CC4)cc2)cc1,2% (inactive),16% (inactive),-4% (inactive),98% (active),inactive,inactive,inactive,inactive
CCC1CN2CCc3c([nH]c4ccccc34)[C@@H]2C[C@@H]1CC1NCCc2cc(OC)c(OC)cc21 (stereo not given in full),67% (active) and 83% (active),33% (inactive) and 26% (inactive),3% (inactive) and 1% (inactive),100% (active),inactive,inactive,inactive,inactive
COc1ccc(-n2ccnc2SCC(=O)Nc2cc(C)ccc2C)c(OC)c1,93% (active),2% (inactive),-3% (inactive),94% (active),inactive,inactive,inactive,inactive
NC1=NC(c2ccccc2)(c2ccccc2)C(=O)N1C1CCCCC1,87% (active),13% (inactive),0% (inactive),100% (active),inactive,inactive,inactive,inactive
CC(C)Oc1ccc2c(c1)OC(c1ccccc1)(C(F)(F)F)NC2=O (stereo not given),98% (active),-6% (inactive),-2% (inactive),101% (active),inactive,inactive,inactive,inactive
O=C(Nc1cccc(C(F)(F)F)c1)Nc1ccc(Cl)c(Cl)c1,100% (active),5% (inactive),-4% (inactive),100% (active),inactive,inactive,inactive,inactive
Cc1noc(C)c1-c1ccc2c(Nc3ccccc3C(C)(C)C)c(C(=O)NCc3ccc(OC(C)C)cc3)cnc2c1,98% (active),-3% (inactive),0% (inactive),100% (active),inactive,inactive,inactive,inactive
CCCCN(Cc1cc(Cl)c(OC)c(OC)c1)c1ccc(C(O)(C(F)(F)F)C(F)(F)F)cc1,73% (active),3% (inactive),6% (inactive),98% (active),inactive,inactive,inactive,inactive
O=C1c2cc(I)ccc2SC1c1ccccc1 (stereo not given),98% (active),-7% (inactive),-2% (inactive),96% (active),inactive,inactive,inactive,inactive

Structure (SMILES),growth inhibition [1],inhibition [2],inhibition [3],growth inhibition [4],outcome [5],outcome [6],outcome [7],outcome [8]
NC(=O)COc1cccc2c1CCN(CCN1CCC(NC(=O)c3ccc(-c4ccc(Cl)cc4)cc3)CC1)C2,6% (inactive),44% (inactive),-1% (inactive),92% (active),inactive,inactive,inactive,inactive
CC1(C)N=C(N)N=C(N)N1OCCCCOc1ccccc1,95% (active),60% (active),-1% (inactive),95% (active),inactive,inactive,inactive,inactive
Cc1cc(O)c(-c2cc(C(=O)Nc3cccnc3)[nH]n2)cc1C,97% (active),12% (inactive),-7% (inactive),97% (active),inactive,inactive,inactive,inactive
Cc1ccc2nc(C)cc(NC(=O)Nc3ccc(N(C)C)cc3)c2c1,41% (inactive),12% (inactive),-3% (inactive),100% (active),inactive,inactive,inactive,inactive
CNCCNCc1ccc(-c2cccc(-c3nc4ccc(C(F)(F)F)cc4[nH]3)c2)cc1,77% (active),27% (inactive),1% (inactive),98% (active),inactive,inactive,inactive,inactive
CC(=O)Nc1ccc(CN2Cc3ccc(NC(=O)Nc4ccc(Oc5ccccc5)cc4)cc3C2)s1,25% (inactive),9% (inactive),6% (inactive),91% (active),inactive,inactive,inactive,inactive
COc1ccc(C(C(=O)NC2CCN(C[C@H](O)c3ccnc4ccc(OC)cc34)CC2)N2CCN(Cc3ccccc3)CC2)cc1 (stereo not given in full),72% (active),18% (inactive),-9% (inactive),100% (active),inactive,inactive,inactive,inactive
CS(=O)(=O)c1ccc2nc(NC(=O)c3csnn3)sc2c1,95% (active),3% (inactive),0% (inactive),90% (active),inactive,inactive,inactive,inactive
COc1cccc(CNC(=O)c2cnc(N3CCN(c4ccncc4)CC3)c(Cl)c2)c1,12% (inactive),25% (inactive),5% (inactive),89% (active),inactive,inactive,inactive,inactive
Cc1nc2ccccc2c(=O)n1NCc1ccc(Cl)c(Cl)c1,92% (active),12% (inactive),0% (inactive),96% (active),inactive,inactive,inactive,inactive
CCNc1cc(C(=O)N[C@@H](Cc2ccc(F)c(F)c2)[C@H](O)CNCc2cccc(OC)c2)cc(N2CCCCS2(=O)=O)c1,85% (active),4% (inactive),-7% (inactive),99% (active),inactive,inactive,inactive,inactive
O=C(Nc1cc(Cl)c(Cl)cc1NC(=O)c1cccc(-c2ccccc2)c1O)c1cccc(-c2ccccc2)c1O,100% (active),79% (active),2% (inactive),100% (active),inactive,inactive,inactive,inactive
O=C(Nc1ccc2c(c1)CCN2C1CCN(Cc2cccc3cc[nH]c23)C1)c1ccco1 (stereo not given),86% (active),-1% (inactive),2% (inactive),88% (active),inactive,inactive,inactive,inactive
CCCCSc1c(CNCCCCCCNCc2ccc3ccccc3c2SCCCC)ccc2ccccc12,62% (active),99% (active),-9% (inactive),93% (active),inactive,inactive,inactive,inactive
Cc1cc(N[C@@H](Cc2ccccc2)C(=O)NC2CCCC2)nc(NCCc2cccs2)n1,14% (inactive),-6% (inactive),-2% (inactive),99% (active),inactive,inactive,inactive,inactive
CN1CCN(Cc2ccc(-c3cc4nccc(Nc5ccc(Oc6ccccc6)cc5)c4cc3Cl)o2)CC1,99% (active),3% (inactive),-5% (inactive),100% (active),inactive,inactive,inactive,inactive
COc1cccc(-c2ccc3ccnc(N)c3c2)c1,93% (active),40% (inactive),0% (inactive),101% (active),inactive,inactive,inactive,inactive
